Targets with a hit are over-represented here; the source holds about 8,800 in all. About 0.5% of all pairs of compound and target were hits. Unmarked numbers belong to inactive results.
Columns and labels:
Assay in all cases: log2 fold change, soluble protein after heating vs DMSO (PISA); higher = thermal stabilisation; K562 lysate, 10 uM; active = over 0.2 and 3.5 SD of the protein, either way, in both replicates (recomputed)
ibrutinib = compound: C=CC(=O)N1CCC[C@@H](n2nc(-c3ccc(Oc4ccccc4)cc3)c3c(N)ncnc32)C1 [ibrutinib]
Procedure, shortened: (§1)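 K562 pellets were dounce-homogenised in PBS pH 7.4 with 1 mM MgCl2, and the crude extract at 1 mg/mL protein was treated with 10 μM compound for 30 min. Aliquots were heated for 3 min across 48°C-58°C, pooled, and brought to 0.5% NP-40 at 4°C; soluble protein was the supernatant after 21,000xg for 90 min. Soluble protein was quantified by TMTpro 16plex LC-MS/MS with channel sums equalised, and reported as log2 fold change in thermal stability against DMSO controls, with values from duplicates.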

[1] = compound: CC(=O)c1cnc2ccc(-c3cc(Cl)c(O)c(Cl)c3)nc2c1N[C@H]1CC[C@H](CN(C)C)CC1
Procedure, shortened: as §1

ralimetinib = compound: CC(C)(C)Cn1c(N)nc2ccc(-c3[nH]c(C(C)(C)C)nc3-c3ccc(F)cc3)nc21 [ralimetinib]
Procedure, shortened: as §1

[2] = compound: CC(C)(O)CC(=O)NCCn1ccc2ncnc(Nc3ccc(Oc4cccc(C(F)(F)F)c4)c(Cl)c3)c21
Procedure, shortened: as §1

[3] = compound: CC(C)C1=C2N=C(C=C(N2N=C1)NCC3=CC=CC=C3)NCCCCCCN
Procedure, shortened: as §1

[4] = compound: CC1=C(C(CC(=O)N1)C2=CC=C(C=C2)C(F)(F)F)C(=O)NC3=C(C=C4C(=C3)C=NN4)F
Procedure, shortened: as §1

[5] = compound: CC1=C(C2=C(C=C1)C(=O)C3=CC=CC=C3N2CCCN)C
Procedure, shortened: as §1

[6] = compound: CC1=C(C=C(C=C1)NC(=O)C2=CC(=CC=C2)C(C)(C)C#N)NC3=CC4=C(C=C3)N=CN(C4=O)C
Procedure, shortened: as §1

[7] = compound: CC1=C(C=C(C=C1)NC(=O)C2=CC(=CC=C2)N(C)C)NC(=O)C3=CC=C(C=C3)O
Procedure, shortened: as §1

[8] = compound: CC1=CC=C(C=C1)SC2=C3C=C(SC3=CN=C2)C(=O)N
Procedure, shortened: as §1

UniProt P49642, sequence (P49642 whole entry, looked up): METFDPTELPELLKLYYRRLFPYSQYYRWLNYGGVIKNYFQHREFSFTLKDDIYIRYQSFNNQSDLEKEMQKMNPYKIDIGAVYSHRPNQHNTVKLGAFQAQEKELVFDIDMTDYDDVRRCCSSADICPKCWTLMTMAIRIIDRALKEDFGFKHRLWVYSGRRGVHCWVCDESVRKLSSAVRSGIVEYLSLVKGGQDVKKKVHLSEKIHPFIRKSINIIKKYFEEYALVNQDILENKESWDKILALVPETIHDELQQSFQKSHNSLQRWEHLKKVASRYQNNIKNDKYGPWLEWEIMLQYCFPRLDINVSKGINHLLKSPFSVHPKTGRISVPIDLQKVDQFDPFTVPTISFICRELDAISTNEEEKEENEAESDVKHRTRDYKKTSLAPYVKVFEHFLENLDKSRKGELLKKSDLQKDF
UniProt P09884, sequence (P09884 whole entry, looked up): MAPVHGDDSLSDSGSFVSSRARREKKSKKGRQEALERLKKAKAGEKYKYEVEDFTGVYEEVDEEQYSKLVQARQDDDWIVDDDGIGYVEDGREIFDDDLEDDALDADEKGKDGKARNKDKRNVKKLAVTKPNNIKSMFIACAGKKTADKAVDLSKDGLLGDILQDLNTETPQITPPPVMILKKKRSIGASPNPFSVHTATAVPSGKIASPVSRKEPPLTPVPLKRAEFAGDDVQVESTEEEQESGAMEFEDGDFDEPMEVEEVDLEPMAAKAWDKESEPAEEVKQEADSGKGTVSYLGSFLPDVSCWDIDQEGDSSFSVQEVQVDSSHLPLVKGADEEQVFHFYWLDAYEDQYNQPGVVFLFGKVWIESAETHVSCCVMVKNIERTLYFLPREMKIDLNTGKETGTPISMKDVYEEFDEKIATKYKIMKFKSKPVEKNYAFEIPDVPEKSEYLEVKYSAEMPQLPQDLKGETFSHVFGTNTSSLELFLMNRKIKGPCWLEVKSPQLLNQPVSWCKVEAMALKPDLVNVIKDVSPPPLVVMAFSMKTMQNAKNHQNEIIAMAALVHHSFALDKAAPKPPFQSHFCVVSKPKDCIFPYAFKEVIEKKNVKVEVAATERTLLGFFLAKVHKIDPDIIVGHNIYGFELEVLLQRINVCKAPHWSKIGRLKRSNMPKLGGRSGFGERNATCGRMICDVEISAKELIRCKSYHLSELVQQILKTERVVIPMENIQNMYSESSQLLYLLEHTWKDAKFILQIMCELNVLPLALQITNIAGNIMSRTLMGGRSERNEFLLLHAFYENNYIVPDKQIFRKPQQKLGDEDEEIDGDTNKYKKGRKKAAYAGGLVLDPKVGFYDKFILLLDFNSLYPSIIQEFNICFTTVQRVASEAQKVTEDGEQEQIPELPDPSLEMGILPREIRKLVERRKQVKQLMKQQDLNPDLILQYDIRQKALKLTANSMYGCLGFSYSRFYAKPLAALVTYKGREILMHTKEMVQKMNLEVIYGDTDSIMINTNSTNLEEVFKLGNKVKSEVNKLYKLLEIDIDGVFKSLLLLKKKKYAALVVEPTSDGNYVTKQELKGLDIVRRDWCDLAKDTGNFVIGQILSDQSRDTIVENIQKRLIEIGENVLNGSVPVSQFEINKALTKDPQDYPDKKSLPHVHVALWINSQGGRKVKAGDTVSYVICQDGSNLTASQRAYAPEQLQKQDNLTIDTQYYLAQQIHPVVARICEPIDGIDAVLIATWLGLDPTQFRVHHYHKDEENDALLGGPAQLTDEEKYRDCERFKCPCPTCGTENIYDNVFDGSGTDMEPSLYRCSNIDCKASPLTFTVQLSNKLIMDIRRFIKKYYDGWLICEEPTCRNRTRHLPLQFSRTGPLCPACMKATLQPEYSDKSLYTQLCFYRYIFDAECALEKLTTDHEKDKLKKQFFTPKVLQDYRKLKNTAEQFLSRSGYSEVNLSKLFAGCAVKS
UniProt O15067, sequence (O15067 whole entry, looked up): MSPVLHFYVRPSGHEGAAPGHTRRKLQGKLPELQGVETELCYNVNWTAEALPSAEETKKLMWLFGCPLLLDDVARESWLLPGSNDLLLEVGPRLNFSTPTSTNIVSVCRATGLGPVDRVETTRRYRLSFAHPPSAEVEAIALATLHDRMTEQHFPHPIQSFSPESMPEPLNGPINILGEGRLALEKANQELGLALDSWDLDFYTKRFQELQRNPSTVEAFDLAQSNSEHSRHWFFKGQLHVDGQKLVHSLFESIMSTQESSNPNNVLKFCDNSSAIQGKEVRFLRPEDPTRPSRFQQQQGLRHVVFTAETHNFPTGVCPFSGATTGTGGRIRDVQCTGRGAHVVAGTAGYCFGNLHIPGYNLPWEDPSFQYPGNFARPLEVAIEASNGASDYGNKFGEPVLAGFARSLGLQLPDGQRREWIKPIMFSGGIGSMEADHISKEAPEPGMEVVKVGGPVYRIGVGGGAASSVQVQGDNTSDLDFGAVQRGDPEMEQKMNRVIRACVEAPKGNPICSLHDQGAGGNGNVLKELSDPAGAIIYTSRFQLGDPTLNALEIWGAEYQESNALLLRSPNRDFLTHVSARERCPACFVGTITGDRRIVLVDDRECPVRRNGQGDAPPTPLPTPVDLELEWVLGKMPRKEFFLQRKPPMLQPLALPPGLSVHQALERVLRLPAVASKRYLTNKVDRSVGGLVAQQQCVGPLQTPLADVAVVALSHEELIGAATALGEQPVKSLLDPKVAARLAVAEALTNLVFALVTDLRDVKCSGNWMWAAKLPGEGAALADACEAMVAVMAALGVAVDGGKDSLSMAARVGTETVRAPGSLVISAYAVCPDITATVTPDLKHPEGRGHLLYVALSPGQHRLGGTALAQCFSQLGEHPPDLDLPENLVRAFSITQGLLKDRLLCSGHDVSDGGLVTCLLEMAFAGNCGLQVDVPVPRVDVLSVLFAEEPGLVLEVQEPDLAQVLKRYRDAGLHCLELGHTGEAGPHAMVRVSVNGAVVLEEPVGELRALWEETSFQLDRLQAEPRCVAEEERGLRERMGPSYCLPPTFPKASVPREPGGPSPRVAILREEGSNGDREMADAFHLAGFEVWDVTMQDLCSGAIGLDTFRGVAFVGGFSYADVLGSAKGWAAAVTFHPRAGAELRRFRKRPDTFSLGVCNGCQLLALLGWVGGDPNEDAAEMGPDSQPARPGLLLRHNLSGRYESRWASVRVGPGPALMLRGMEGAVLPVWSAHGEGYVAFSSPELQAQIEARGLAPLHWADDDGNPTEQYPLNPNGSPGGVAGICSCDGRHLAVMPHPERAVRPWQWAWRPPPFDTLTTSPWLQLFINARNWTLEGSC
UniProt Q9BUL8, sequence (Q9BUL8 whole entry, looked up): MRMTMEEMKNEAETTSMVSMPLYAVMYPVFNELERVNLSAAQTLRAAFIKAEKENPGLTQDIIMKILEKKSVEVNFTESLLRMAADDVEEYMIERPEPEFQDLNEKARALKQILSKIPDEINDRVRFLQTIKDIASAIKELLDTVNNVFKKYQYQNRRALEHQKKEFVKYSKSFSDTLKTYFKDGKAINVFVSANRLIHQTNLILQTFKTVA
UniProt P29350, sequence (P29350 whole entry, looked up): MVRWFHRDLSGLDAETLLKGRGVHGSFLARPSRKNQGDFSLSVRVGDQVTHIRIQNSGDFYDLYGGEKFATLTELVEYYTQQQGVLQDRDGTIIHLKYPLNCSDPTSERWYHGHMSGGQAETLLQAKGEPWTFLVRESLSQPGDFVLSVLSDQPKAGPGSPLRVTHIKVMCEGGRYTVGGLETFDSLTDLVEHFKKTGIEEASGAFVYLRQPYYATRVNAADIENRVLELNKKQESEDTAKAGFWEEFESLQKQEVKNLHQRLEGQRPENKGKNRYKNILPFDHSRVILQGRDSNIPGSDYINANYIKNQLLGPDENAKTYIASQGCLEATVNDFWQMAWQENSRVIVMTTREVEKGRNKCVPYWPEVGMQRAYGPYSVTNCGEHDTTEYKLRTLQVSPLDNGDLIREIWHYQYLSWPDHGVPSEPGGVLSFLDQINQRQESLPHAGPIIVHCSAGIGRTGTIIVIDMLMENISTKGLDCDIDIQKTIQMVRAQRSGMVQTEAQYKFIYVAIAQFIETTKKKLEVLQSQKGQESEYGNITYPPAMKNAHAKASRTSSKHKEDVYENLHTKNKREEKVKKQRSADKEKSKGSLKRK
UniProt Q8N8N7, sequence (Q8N8N7 whole entry, looked up): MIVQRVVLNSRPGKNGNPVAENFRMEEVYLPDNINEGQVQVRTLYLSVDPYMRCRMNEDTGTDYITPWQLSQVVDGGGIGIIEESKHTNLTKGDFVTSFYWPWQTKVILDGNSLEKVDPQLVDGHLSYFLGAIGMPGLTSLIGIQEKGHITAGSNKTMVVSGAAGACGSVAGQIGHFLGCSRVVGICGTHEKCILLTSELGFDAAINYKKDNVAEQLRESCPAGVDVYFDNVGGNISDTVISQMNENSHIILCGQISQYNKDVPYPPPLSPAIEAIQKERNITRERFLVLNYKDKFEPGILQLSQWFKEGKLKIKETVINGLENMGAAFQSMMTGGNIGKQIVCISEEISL
UniProt O60927, sequence (O60927 whole entry, looked up): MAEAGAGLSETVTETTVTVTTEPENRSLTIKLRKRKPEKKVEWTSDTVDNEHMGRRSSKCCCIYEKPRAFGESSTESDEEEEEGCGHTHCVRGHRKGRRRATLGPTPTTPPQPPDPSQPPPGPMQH
UniProt P53609, sequence (P53609 whole entry, looked up): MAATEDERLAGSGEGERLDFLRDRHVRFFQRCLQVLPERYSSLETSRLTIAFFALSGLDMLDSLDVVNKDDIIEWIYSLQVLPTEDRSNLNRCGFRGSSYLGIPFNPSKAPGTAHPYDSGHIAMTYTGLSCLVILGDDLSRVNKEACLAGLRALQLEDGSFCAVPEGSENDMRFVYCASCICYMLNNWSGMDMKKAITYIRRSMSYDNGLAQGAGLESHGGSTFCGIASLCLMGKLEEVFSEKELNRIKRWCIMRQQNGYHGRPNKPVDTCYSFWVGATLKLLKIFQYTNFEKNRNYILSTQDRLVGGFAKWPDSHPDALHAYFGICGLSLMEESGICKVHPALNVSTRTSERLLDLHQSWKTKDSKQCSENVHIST
UniProt P07737, sequence (P07737 whole entry, looked up): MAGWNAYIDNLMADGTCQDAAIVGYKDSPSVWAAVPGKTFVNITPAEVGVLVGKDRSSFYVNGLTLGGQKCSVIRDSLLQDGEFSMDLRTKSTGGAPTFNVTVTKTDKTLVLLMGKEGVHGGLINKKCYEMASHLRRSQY

Target | log2 fold change (ibrutinib) | log2 fold change [1] | log2 fold change (ralimetinib) | log2 fold change [2] | log2 fold change [3] | log2 fold change [4] | log2 fold change [5] | log2 fold change [6] | log2 fold change [7] | log2 fold change [8]
PTPN7 isoform 3 (UniProt P35236) | 0.018 | 0.027 | 0.066 | -0.021 | -0.044 | -0.023 | -0.053 | -0.07 | 0.005 | 0.032
PYCR2 (UniProt Q96C36) | 0.012 | 0.002 | -0.007 | -0.032 | -0.007 | -0.026 | 0.001 | 0.013 | -0.017 | -0.016
PIP4K2A (UniProt P48426) | -0.052 | 0.086 | 0.032 | -0.053 | -0.043 | -0.017 | -0.019 | -0.002 | -0.028 | -0.026
PIKFYVE (UniProt Q9Y2I7) | 0.019 | -0.012 | 0.011 | -0.012 | 0 | 0.042 | 0.003 | -0.044 | 0.016 | -0.004
PRC1 (UniProt O43663) | -0.007 | 0.009 | -0.016 | 0.01 | 0.01 | 0.039 | -0.006 | 0.025 | 0.021 | 0.059
PRRC2A (UniProt P48634) | 0.006 | -0.014 | -0.01 | -0.02 | 0.002 | 0.015 | -0.003 | -0.26 (active) | 0.003 | -0.026
PI4K2A (UniProt Q9BTU6) | -0.017 | 0.044 | 0.002 | -0.037 | -0.006 | -0.028 | 0.028 | -0.06 | 0 | -0.009
PFAS (UniProt O15067) | -0.007 | -0.016 | 0.03 | 0.006 | 0.003 | -0.015 | -0.003 | -0.041 | 0.032 | 0.002
PRIM1 (UniProt P49642) | -0.016 | 0.014 | 0.056 | 0.056 | 0.016 | 0.027 | -0.019 | 0.015 | 0.011 | 0.02
PUM1 isoform 3 (UniProt Q14671) | -0.034 | 0.009 | 0.003 | -0.031 | -0.035 | 0.032 | 0.044 | -0.435 (active) | 0.049 | 0.014
PPP1R11 (UniProt O60927) | -0.037 | 0.058 | 0.062 | -0.021 | -0.024 | 0.1 | 0.052 | 0.059 | -0.037 | -0.01
PRKACB isoform 2 (UniProt P22694) | -0.006 | 0.693 (active) | 0.033 | -0.03 | -0.013 | 0.025 | -0.014 | -0.037 | 0.014 | -0.024
POLA1 (UniProt P09884) | 0 | -0.013 | -0.032 | 0.003 | 0.001 | 0.007 | -0.001 | 0.02 | 0.022 | -0.016
PTGR2 (UniProt Q8N8N7) | -0.006 | 0.026 | 0.019 | 0.068 | -0.042 | -0.011 | -0.024 | 0.006 | 0.037 | 0.029
PDXK (UniProt O00764) | 0.007 | 0.014 | 0.01 | -0.006 | -0.009 | 0.017 | -0.058 | 0.016 | -0.029 | -0.001
PFN1 (UniProt P07737) | -0.018 | -0.007 | 0.009 | 0.013 | -0.022 | -0.017 | 0.009 | 0.007 | 0 | 0.002
PCBD2 (UniProt Q9H0N5) | 0.035 | 0.02 | 0.051 | -0.08 | 0.033 | 0.025 | 0.022 | 0.027 | -0.007 | -0.03
PES1 (UniProt O00541) | 0.016 | 0.017 | 0.031 | -0.03 | 0.006 | 0.013 | -0.052 | 0.012 | 0.003 | 0.007
PTPN6 isoform 4 (UniProt P29350) | 0.051 | -0.077 | 0.045 | -0.026 | 0.019 | 0 | -0.081 | -0.031 | 0.011 | 0.054
PIK3C3 (UniProt Q8NEB9) | -0.056 | -0.021 | -0.023 | -0.096 | 0.015 | -0.032 | -0.015 | -0.002 | -0.011 | -0.056
PHGDH (UniProt O43175) | 0.03 | 0.021 | 0.013 | 0.028 | 0.012 | -0.003 | 0.013 | -0.004 | -0.012 | 0.029
PDCD10 (UniProt Q9BUL8) | 0.001 | 0.062 | 0 | -0.006 | -0.008 | -0.02 | 0.016 | 0.021 | -0.02 | -0.02
PCBP2 isoform 3 (UniProt Q15366) | -0.007 | 0.025 | 0.021 | 0.022 | -0.019 | -0.034 | 0.06 | -0.017 | -0.016 | -0.017
PFKFB3 isoform 4 (UniProt Q16875) | -0.015 | 0.11 | 0.044 | -0.003 | 0 | 0.027 | 0.003 | 0.011 | -0.019 | 0.148
PPP2R5C isoform 4 (UniProt Q13362) | 0.023 | -0.011 | -0.089 | -0.05 | -0.032 | -0.003 | 0.095 | 0.05 | 0.012 | 0.001
PDE4DIP isoform 4 (UniProt Q5VU43) | 0.249 | -0.021 | 0.02 | -0.03 | -0.061 | -0.032 | 0.006 | 0.054 | -0.033 | 0.017
PGGT1B (UniProt P53609) | -0.018 | 0.004 | -0.015 | 0.03 | -0.092 | 0.002 | 0.032 | -0.039 | -0.011 | 0.007

From the supplement of paper PMC10849652
